Source: PubChem
Hits are enriched below; roughly 9.9% of the tested compounds scored in any of these assays.
MCF10A rerep: induces DNA re-replication in MCF 10a normal breast cells. MCF 10A DNA re-replication, Hoechst nuclear intensity, 48 h. Potency, µM (series often up to 46.1 µM), usual class: activators. actives 2.9% (n = 350,000). AID 624296; further: nearly all actives have a fitted effect of over 50% in size
KB-V1 cytotox: KB-V1 MDR subline cytotoxicity | KB-V1 MDR cells viability, CellTiter-Glo, 72 h | Potency, µM (doses to about 46.1 µM), actives largely listed as cytotoxic | actives 3.4% (n = 400,000); further: nearly all actives have a fitted effect of over 60% in size
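Potencies derive from concentration-effect curves fitted to normalized luminescence (CellTiter-Glo) of KB-V1 cells treated for 72 h at 37 degrees C in phenol-red-free DMEM containing 10% FBS.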
IL1B secr inh: inflammasome signaling inhibition, IL-1 beta readout | actives 4.7% (n = 360,000) | activity change, % at 57.5 µM | THP-1 LPS/ATP IL-1B secretion, AlphaLISA, 16 h; active compounds read low | AID 743279; in the data active means activity change below about -50%; inconclusive means mostly about -30% to -49%
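Secreted IL-1B measured by AlphaLISA bead assay after 16 h compound exposure of THP-1 cells; compounds (final up to 57.5 uM) added 1 h before LPS (250 ng/mL) and ATP (1.25 mM) stimulation; lower signal means less secretion.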
KB-3-1 cytotox: kills parental KB-3-1 adenocarcinoma cells; KB-3-1 viability, CellTiter-Glo ATP luminescence, 72 h; Potency, µM (series often up to 46.1 µM), actives largely listed as cytotoxic; actives 1.4% (n = 400,000); further: nearly all actives have a fitted effect of over 60% in size
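Cytotoxicity measured as CellTiter-Glo luminescence after 72 h at 37 C. Compound titrations were pinned onto drug-naive KB-3-1 parental adenocarcinoma cells grown in DMEM with 10% FBS, and normalized data fitted to concentration-response curves.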
SW480 rerep: induces DNA re-replication in SW480 colon adenocarcinoma cells | SW480 DNA re-replication, Hoechst DNA content imaging, 48 h | Potency, µM (titrated, usually from 46.1 µM), most hits filed as activators | actives 1.8% (n = 340,000) | AID 624297; further: nearly all actives have a fitted effect of over 55% in size
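Readout is total intensity of Hoechst-stained nuclei, excited at 405 nm and collected at 500-530 nm. Compound treatment lasted 48 hr at 37 C in 5% CO2 before staining.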
Numbers stand for hits; n = inactive; u = inconclusive; x = no result shown; ! = a repeat was not active; [ ] = dose if it differs, or a comment. Unless noted, the call rests on the fitted dose curve; in most records, active means well fitted curve in the direction sought with a large enough effect; inconclusive means small, poorly fitted or top-dose-only effect, or another doubt; inactive means no such curve, though single readings can be large; an effect the other way counts as inactive or inconclusive.

SMILES | MCF10A rerep | KB-V1 cytotox | IL1B secr inh | KB-3-1 cytotox | SW480 rerep
CN(C)c1ccc(/C=C/C=C2/C(=O)NC(=O)N(c3ccccc3)C2=O)cc1 | u | u | -107 | n | u
COC(=O)C1=C(c2ccc(Cl)c(C(F)(F)F)c2)C[C@@H]2CC[C@H]1N2C(=O)NC1CCCCC1 | u | u | -52 | u | u
O=C1c2ccccc2C(=O)N1SC1CCCCC1 | u | n | n | n | u
CCOC(=O)[C@]12Cc3ccc(C)cc3[C@H]1N(C1CCCCC1)C(=O)c1ccccc12 | x | 2.3µM | -118 | 1.2µM | x
COC(=O)C1=C(c2ccc(-c3ccccc3)c(F)c2)C[C@@H]2CC[C@H]1N2C(=O)N1CCOCC1 | n | n | u | 18.4µM | n
Oc1ccc(C2NCc3ccccc3-n3cccc32)cc1Cl (stereo not given) | u | n | n | n | n
CCN(CC(=O)Nc1ccccc1C(F)(F)F)C(=O)Cn1c(=O)cnc2ccccc21 | n | n | n | n | n
CCOc1ccc(OCC)c(NC(=O)CN2CCN(c3ccc(C)cc3C)CC2)c1 | u | n | n | n | n[9.22 µM]
CCOC(=O)[C@]12Cc3ccc(C)cc3[C@H]1N(C1CCCCC1)C(=O)c1cc(OC)ccc12 | x | 4.6µM | -116 | u | x
O=C1CC(c2ccc(F)cc2)c2c(c3ccccc3oc2=O)O1 (stereo not given) | x | n | x | n | x
Cc1ccc(NC(=O)N(Cc2ccc3c(c2)OCO3)C2CCN(Cc3ccccc3)CC2)cc1Cl | x | n | x | u | x
CCN(C(=O)CSc1ncccc1C(=O)Oc1cccc([N+](=O)[O-])c1)c1cccc(C)c1 | u | n | -55.4 | n | n
COc1ccc(OC)c(NP(=O)(Oc2ccccc2)Oc2ccccc2)c1 | n | n | n | n | n
CCOC(=O)C1C(=O)N(C)C2(C)CC1c1cc(OC)ccc1O2 (stereo not given) | n | n | n | n | n
COP(=S)(OC)SCn1nnc2ccccc2c1=O | n | n | -93 | n | n
CCOc1ccc2nc(NC(=O)c3cccn(Cc4ccc(Cl)cc4)c3=O)sc2c1 | x | n | x | n | x
O=S(c1ccccc1)c1ccccc1 | n | n | n | n | n
Cc1nccn1-c1c([N+](=O)[O-])c(=O)n(C)c2ccccc12 | 10µM | n | -92 | n | n[9.22 µM]
CCOC(=O)[C@]12Cc3c(cc(OC)c(OC)c3OC)[C@H]1N(C1CCCCC1)C(=O)c1ccccc12 | x | u | -113 | 3.3µM | x
COc1ccc2c(c1OC)CN1CCc3cc4c(cc3C1C2)OCO4 (stereo not given) | n | n | n | u | n
CCOc1ccc(NC(=S)NC2CC3CCC(C2)N3Cc2ccco2)cc1 (stereo not given) | n | n | n | n | n
CC(=O)Nc1ccccc1C(=O)OCC(=O)c1ccc2ccccc2c1 | n | 15µM | n | n | n
Cc1ccc(N2C(=O)NC(=O)/C(=C\C=C\c3ccco3)C2=O)cc1 | 7.3µM | n | -97 | u | u
CCOC(=O)[C@]12Cc3cc(Cl)ccc3[C@H]1N(C1CCCCC1)C(=O)c1cc(OC)ccc12 | x | 5.8µM | -110 | 1µM | x
Cc1ccc(C(C)C)c(OCC(=O)N2CCN(CCc3ccncc3)CC2)c1 | x | n | x | n | x
COC(=O)C1=C(c2ccc(-c3ccccc3)c(F)c2)C[C@@H]2CC[C@H]1N2C(=O)N1CCCC1 | n | u | -69.3 | 18.4µM | n
Clc1ccc(CS[C@@H](Cn2ccnc2)c2ccc(Cl)cc2Cl)cc1 | u | x | x | x | n
CNC(=O)Nc1ccc(C(=O)N/N=C\C23CC[C@@H](O)CC2(O)CC[C@@H]2[C@@H]3CCC3(C)C(C4=CC(=O)OC4)CCC23O)cc1 (stereo not given in full) | n | n | n | u | n
CCOc1ccc(S(=O)(=O)N(C)c2ccc(OCC(=O)N3c4ccc(C)cc4C4CN(C)CCC43)cc2)cc1 (stereo not given) | u | n | -50 | n | n
